Screening data from PubChem.
Giardia killer: Giardia lamblia killing. activity change, % at 7.66 µM, hits read low. 0.15% of 340,000 active. AID 540267. Giardia lamblia trophozoite viability; in the data active = activity change below about -80%; inconclusive = between about -30% and that limit;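 note: parasites exposed to compound for two days anaerobically before the ATP read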
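ATP-content bioluminescence gauges trophozoite survival. Cells (100/well) receive compound and incubate anaerobically for 48 hrs at 37 deg C; detection reagent follows for 15-30 min at room temperature.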
TDP1 cell CPT: DT40-hTDP1 cell growth loss with CPT | 12% of 420,000 active | Potency, µM (doses to about 46.2 µM), most hits filed as inhibitors | chicken DT40 Tdp1-/-;hTDP1 cells + 20 nM CPT, ATP luminescence, 48 h; note: nearly all actives have a fitted effect of over 55% in size
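Chicken DT40 Tdp1-/- cells stably complemented with human TDP1 were seeded at 400 cells/well in medium containing 20 nM camptothecin, exposed to pin-transferred compounds, and grown at 37 °C for at least 48 hr. Viability was read as ATP luminescence.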
IL-1B inflam inh: inhibitors of inflammasome signaling (IL-1 beta secretion) | THP-1 LPS/ATP IL-1B secretion, AlphaLISA, 16 h; stronger effect = lower value | activity change, % at 57.5 µM | 4.7% of 360,000 active | AID 743279; in the data active = activity change below about -50%; inconclusive = mostly about -30% to -49%
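THP-1 cells pretreated 1 hr with compounds (up to 57.5 uM final), then stimulated with LPS (250 ng/mL final) plus ATP (1.25 mM final); secreted IL-1B measured by AlphaLISA after 16 hr, decreased signal indicating inhibition.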
TDP1 block: blocks human tyrosyl-DNA phosphodiesterase 1; recombinant TDP1, AlphaScreen DNA substrate cleavage; Potency, µM (top dose mostly 130 µM), usual class: inhibitors; 0.28% of 350,000 active; AID 485290; note: nearly all actives have a fitted effect of over 40% in size
Target sequence (Q9NUW8 whole entry, looked up): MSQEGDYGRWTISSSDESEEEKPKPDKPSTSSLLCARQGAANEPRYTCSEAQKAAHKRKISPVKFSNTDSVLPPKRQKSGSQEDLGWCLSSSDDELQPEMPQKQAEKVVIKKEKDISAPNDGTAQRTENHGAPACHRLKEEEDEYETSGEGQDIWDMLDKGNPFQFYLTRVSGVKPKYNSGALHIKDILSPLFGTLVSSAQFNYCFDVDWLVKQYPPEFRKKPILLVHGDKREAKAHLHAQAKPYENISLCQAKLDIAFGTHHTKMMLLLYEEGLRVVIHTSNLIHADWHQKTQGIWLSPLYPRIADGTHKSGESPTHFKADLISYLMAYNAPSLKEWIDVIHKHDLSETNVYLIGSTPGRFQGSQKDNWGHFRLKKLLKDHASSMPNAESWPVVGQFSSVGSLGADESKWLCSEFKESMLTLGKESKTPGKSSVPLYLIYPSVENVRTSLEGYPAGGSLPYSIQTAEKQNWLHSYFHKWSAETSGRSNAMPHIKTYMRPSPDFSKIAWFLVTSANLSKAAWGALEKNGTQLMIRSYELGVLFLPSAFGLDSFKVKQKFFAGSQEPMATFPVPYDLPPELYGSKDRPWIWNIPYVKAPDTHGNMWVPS
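Signal: AlphaScreen proximity between streptavidin donor and anti-FITC acceptor beads on intact substrate. Reaction: Tdp1 1 nM, substrate 15 nM final, 5 min RT after 15 min compound preincubation.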
ELG1 repair inh: ELG1-dependent DNA repair inhibition; 2.3% of 330,000 active; HEK293T ELG1-luciferase reporter, luminescence, 16 h; DNA damage induced by 5-fluorouridine; Potency, µM (titrated, usually from 46.1 µM), hits mostly inhibitors; note: nearly all actives have a fitted effect of over 55% in size
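DMSO vehicle served as the neutral condition. Each well held 2,000 cells given 5-fluorouridine plus compound; after 16 hr at 37 °C/5% CO2, ONE-Glo was added and luciferase measured 30 min later.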
DT40 TDP1 no CPT: qHTS for Inhibitors of human tyrosyl-DNA phosphodiesterase 1 (TDP1): qHTS in cells in absence of CPT; DT40 Tdp1-/- hTDP1 cells, no CPT, ATP luminescence, 48 h; Potency, µM (series often up to 46.2 µM), hits mostly inhibitors; 15% of 420,000 active; AID 686978, 2013; note: nearly all actives have a fitted effect of over 55% in size
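A cellular qHTS used chicken DT40 cells lacking endogenous Tdp1 but carrying stably transfected human TDP1. Compounds were applied without camptothecin, and cell growth kinetics were judged by ATP-dependent luminescence after ≥48 hr.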
Each line names hits and unclear results; the compound was inactive in the other large screens. A selection: hits, their analogues and other compounds. The true share with any hit is near 19%. Unless noted, calls come from the whole dose curve; as a rule, active = well fitted curve in the direction sought with a large enough effect; inconclusive = small, poorly fitted or top-dose-only effect, or another doubt; inactive = no such curve, though single readings can be large; an effect the other way counts as inactive or inconclusive.

CC1CC(C)CN(S(=O)(=O)c2cccc(C(=O)N3CCN(c4ccc(F)cc4)CC3)c2)C1 (configuration not stated)	TDP1 cell CPT inconclusive, DT40 TDP1 no CPT 21µM
COc1ccc(OC)c(NC(=O)CSc2nc3n[nH]c(C)c3c(=N)n2-c2cccc(Cl)c2C)c1	TDP1 cell CPT inconclusive, ELG1 repair inh inconclusive, DT40 TDP1 no CPT 16µM
Cc1ccc(-c2nn(CCC(=O)NN3CCOCC3)c(=O)c3ccccc23)cc1	none
CCOc1ccc(S(=O)(=O)N(C)c2ccc(OCC(=O)NCC3CCCCC3)cc2)cc1	TDP1 cell CPT 16.4µM, IL-1B inflam inh inconclusive, ELG1 repair inh 25.9µM, DT40 TDP1 no CPT 20.6µM
CC1(C)C2CC=C(/C=N/NC(=S)NCCc3ccccc3)C1C2 (configuration not stated)	Giardia killer inconclusive, TDP1 cell CPT inconclusive, IL-1B inflam inh inconclusive, ELG1 repair inh inconclusive, DT40 TDP1 no CPT inconclusive
Cc1ccc(-n2nc3c(=O)n(CC(=O)NCCC(C)C)nc(C)c3c2C)cc1	none (no result: Giardia killer, IL-1B inflam inh, ELG1 repair inh)
CCOC(=O)c1cc(C#N)c(SC(C(=O)N2CCCCC2)c2ccccc2)nc1C (configuration not stated)	TDP1 cell CPT inconclusive, DT40 TDP1 no CPT 10µM (no result: Giardia killer, IL-1B inflam inh, TDP1 block, ELG1 repair inh)
COCCCNC(=O)C1CCN(c2nnc(-n3cccc3CNc3ccc(C)cc3)s2)CC1	none (no result: Giardia killer, IL-1B inflam inh, ELG1 repair inh)
COc1ccc(-n2cnnc2SCC(=O)c2cc(C)n(Cc3cccs3)c2C)cc1	IL-1B inflam inh -65
COc1ccc(N2CCN(C(=O)NCc3cccc(OC)c3)CC2)cc1	TDP1 cell CPT inconclusive
COc1ccc(N(C(=O)Cn2nnc(-c3ccc(C)o3)n2)C(C(=O)NC2CCCC2)c2ccncc2)cc1 (configuration not stated)	DT40 TDP1 no CPT inconclusive (no result: TDP1 block)
COc1ccc(-n2c(O)c(C=Nc3ccccc3)c3ccccc3c2=O)cc1OC	TDP1 cell CPT inconclusive, DT40 TDP1 no CPT inconclusive
COc1ccc(-c2cn3cccnc3n2)cc1NC(=O)Nc1ccc(Cl)cc1	TDP1 cell CPT inconclusive, DT40 TDP1 no CPT 16µM (no result: Giardia killer, IL-1B inflam inh, ELG1 repair inh)
CC(C)(C)NCC(O)COc1ccccc1C1CCCC1 (configuration not stated)	TDP1 cell CPT inconclusive, DT40 TDP1 no CPT 15µM (no result: TDP1 block)
Cc1cc(N2CCN(c3cccc(C(F)(F)F)c3)CC2)n2ncnc2n1	TDP1 cell CPT inconclusive, DT40 TDP1 no CPT 23.1µM
CN(C)S(=O)(=O)c1cccc(NC(=O)CSc2ncnc3ccccc23)c1	TDP1 cell CPT 21µM, IL-1B inflam inh -100, ELG1 repair inh inconclusive, DT40 TDP1 no CPT 18µM
CCOC(=O)c1c(NC(=O)C(C)N2CCN(S(=O)(=O)c3cccs3)CC2)sc2c1CCC(C)C2 (configuration not stated)	TDP1 cell CPT 8.2µM, ELG1 repair inh inconclusive, DT40 TDP1 no CPT 5.8µM
CC(=O)NCCNc1ncnc2ccc(-c3cccc(NS(C)(=O)=O)c3)cc12	TDP1 cell CPT inconclusive (no result: Giardia killer, IL-1B inflam inh, TDP1 block, ELG1 repair inh)
COc1ccc(C)cc1Nc1nc(N)c2ccccc2n1	TDP1 cell CPT inconclusive, IL-1B inflam inh -93, DT40 TDP1 no CPT inconclusive
CCNC(=O)Nc1ccc(OC)cc1OC	none
COC(=O)[C@H]1C[C@@H]2CC[C@@H](O)C[C@@H]2N1Cc1c(F)cccc1Cl	none (no result: Giardia killer, TDP1 cell CPT, IL-1B inflam inh, ELG1 repair inh, DT40 TDP1 no CPT)
NC(=O)c1ccc(NC(=O)CSC2=Nc3ccccc3C3CC=NN23)cc1 (configuration not stated)	TDP1 cell CPT 9.2µM, DT40 TDP1 no CPT 20.6µM
CCC(=O)Nc1ccc(C(=O)NNC(=O)c2cccc(C)c2)cc1	ELG1 repair inh inconclusive (no result: TDP1 block)
COc1ccc(C(Sc2ccccc2)c2ccccc2)cc1OC (configuration not stated)	ELG1 repair inh inconclusive (no result: TDP1 block)
Cc1ccc(S(=O)(=O)N(C)c2ccc(C(=O)NCCc3ccccc3)cc2)cc1	TDP1 cell CPT inconclusive, ELG1 repair inh inconclusive, DT40 TDP1 no CPT inconclusive
O=C(Nc1ccc(N2CCOCC2)cc1)c1cn2ccccc2n1	Giardia killer inconclusive, TDP1 cell CPT 13µM, ELG1 repair inh inconclusive, DT40 TDP1 no CPT 10µM
CN1C(=O)C(C)(C)c2cc(S(=O)(=O)N3CCC(C(=O)NCc4ccccc4Cl)CC3)ccc21	none (no result: TDP1 block)
